Consider seven compounds from PubChem BioAssay AID1508601 (ICCB-Longwood Screening Facility, Harvard Medical School, 2020).

The structures appear in SMILES notation. Values joined by “and” are separate entries in the source; they are usually repeats but may differ in a detail not shown here. Identical values can stand only once. Out of some 5,700 compounds screened, about 85 (1%) were called active. No stated cut-off is given here; in the data, active means p53-positive nuclei above about 36% (passing the limit was not always enough); inactive means the rest. The list comes from a sample in which actives are over-represented; it also holds similar structures and randomly drawn compounds.

Assay [1] is described as follows: nuclear p53 accumulation, HPV+ cells – imaging, p53-positive nuclei imaging, 24 h, 48 h (AID 1508601). The note with it: 24/48 h.
Assay [2] has as its target Cellular tumor antigen p53 (Homo sapiens) (UniProt P04637). The description is as above. The note with it: 24/48 h, stronger effect = higher value.
Setting [3] is: measured here: cell number at 24 h, Library stock concentration: 3.33 mM.
The mark [4] stands for this setting: measured here: cell number at 48 h, Library stock concentration: 3.33 mM.
Where [5] appears, read: Library stock concentration: 3.33 mM.
[6] abbreviates: measured here: p53 positive nuclei at 24 h, Library stock concentration: 3.33 mM.
Setting [7] is: measured here: cell number at 24 h, Library stock concentration: 10 mM.
[8] abbreviates: measured here: cell number at 48 h, Library stock concentration: 10 mM.
Setting [9] is: Library stock concentration: 10 mM.
Where [10] appears, read: measured here: p53 positive nuclei at 24 h, Library stock concentration: 10 mM.
Where [11] appears, read: measured here: cell number at 24 h, Library stock concentration: 80 uM.
The mark [12] stands for this setting: measured here: cell number at 24 h, Library stock concentration: 400 uM.
[13] abbreviates: measured here: cell number at 24 h, Library stock concentration: 2 mM.
[14] abbreviates: measured here: cell number at 48 h, Library stock concentration: 80 uM.
The mark [15] stands for this setting: measured here: cell number at 48 h, Library stock concentration: 400 uM.
Setting [16] is: measured here: cell number at 48 h, Library stock concentration: 2 mM.
[17] abbreviates: Library stock concentration: 80 uM.
The mark [18] stands for this setting: Library stock concentration: 400 uM.
[19] abbreviates: Library stock concentration: 2 mM.
Setting [20] is: measured here: p53 positive nuclei at 24 h, Library stock concentration: 80 uM.
Where [21] appears, read: measured here: p53 positive nuclei at 24 h, Library stock concentration: 400 uM.
Where [22] appears, read: measured here: p53 positive nuclei at 24 h, Library stock concentration: 2 mM.
Where [23] appears, read: measured here: cell number at 24 h, concentration not given here.
[24] abbreviates: measured here: cell number at 48 h, concentration not given here.
[25] abbreviates: measured here: p53 positive nuclei at 24 h, concentration not given here.
[26] abbreviates: measured here: cell number at 24 h, Library stock concentration: 46 uM.
Setting [27] is: measured here: cell number at 24 h, Library stock concentration: 278 uM.
Setting [28] is: measured here: cell number at 24 h, Library stock concentration: 1.67 mM.
Setting [29] is: measured here: cell number at 48 h, Library stock concentration: 46 uM.
The mark [30] stands for this setting: measured here: cell number at 48 h, Library stock concentration: 278 uM.
The mark [31] stands for this setting: measured here: cell number at 48 h, Library stock concentration: 1.67 mM.
Where [32] appears, read: Library stock concentration: 46 uM.
Where [33] appears, read: Library stock concentration: 278 uM.
[34] abbreviates: Library stock concentration: 1.67 mM.
[35] abbreviates: measured here: p53 positive nuclei at 24 h, Library stock concentration: 46 uM.
[36] abbreviates: measured here: p53 positive nuclei at 24 h, Library stock concentration: 278 uM.
The mark [37] stands for this setting: measured here: p53 positive nuclei at 24 h, Library stock concentration: 1.67 mM.

Cellular tumor antigen p53 (Homo sapiens), sequence (P04637 whole entry, looked up): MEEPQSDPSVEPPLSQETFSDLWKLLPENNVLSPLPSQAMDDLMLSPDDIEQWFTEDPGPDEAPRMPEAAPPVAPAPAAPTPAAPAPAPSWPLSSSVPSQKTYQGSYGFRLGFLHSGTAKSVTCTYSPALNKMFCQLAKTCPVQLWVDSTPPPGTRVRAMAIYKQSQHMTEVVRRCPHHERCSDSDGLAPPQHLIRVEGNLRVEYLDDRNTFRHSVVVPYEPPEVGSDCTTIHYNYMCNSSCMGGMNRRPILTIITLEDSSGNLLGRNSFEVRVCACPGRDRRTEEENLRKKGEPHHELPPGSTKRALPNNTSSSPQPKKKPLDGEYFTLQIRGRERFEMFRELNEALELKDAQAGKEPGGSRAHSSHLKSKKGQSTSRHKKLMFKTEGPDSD

With `CCC(C(C)O)n1ncn(-c2ccc(N3CCN(c4ccc(OCC5CO[C@@](Cn6cncn6)(c6ccc(F)cc6F)C5)cc4)CC3)cc2)c1=O` (stereo partly drawn), the nuclei count, normalised in assay [1] (setting [3]) came to 91.3%; in assay [1] (setting [4]), 91.4%. In addition, the p53-positive nuclei, normalised in assay [2] (setting [5]) was -0.489% (inactive); in assay [2] (setting [6]), -0.171%.
For `CCOC(=O)c1sc(NC(=O)c2ccco2)c(SC#N)c1C`, the nuclei count, normalised in assay [1] (measured here: cell number at 24 h, Library stock concentration: 500 nM) came out at 118%; in assay [1] (measured here: cell number at 24 h, Library stock concentration: 1.5 uM) it was 119%; in assay [1] (measured here: cell number at 24 h, Library stock concentration: 4.6 uM), 115%; in assay [1] (measured here: cell number at 24 h, Library stock concentration: 13.7 uM), 107%; in assay [1] (measured here: cell number at 24 h, Library stock concentration: 41 uM), 124%; in assay [1] (measured here: cell number at 24 h, Library stock concentration: 123 uM) it was 109%. Also, the nuclei count, normalised turned out to be 113% in assay [1] (measured here: cell number at 24 h, Library stock concentration: 370 uM); 114% in assay [1] (measured here: cell number at 24 h, Library stock concentration: 1.111 mM); 103% in assay [1] (measured here: cell number at 24 h, Library stock concentration: 3.333 mM); 97.4% in assay [1] (setting [7]); 111% in assay [1] (measured here: cell number at 48 h, Library stock concentration: 500 nM); 109% in assay [1] (measured here: cell number at 48 h, Library stock concentration: 1.5 uM). Further, the nuclei count, normalised in assay [1] (measured here: cell number at 48 h, Library stock concentration: 4.6 uM) was 104%; in assay [1] (measured here: cell number at 48 h, Library stock concentration: 13.7 uM), 103%; in assay [1] (measured here: cell number at 48 h, Library stock concentration: 41 uM), 110%; in assay [1] (measured here: cell number at 48 h, Library stock concentration: 123 uM), 106%; in assay [1] (measured here: cell number at 48 h, Library stock concentration: 370 uM) it was 110%; in assay [1] (measured here: cell number at 48 h, Library stock concentration: 1.111 mM), 112%. In addition, the nuclei count, normalised in assay [1] (measured here: cell number at 48 h, Library stock concentration: 3.333 mM) worked out at 106%; in assay [1] (setting [8]) it was 101%. In addition, the p53-positive nuclei, normalised in assay [2] (Library stock concentration: 500 nM) was 0.102% (inactive); in assay [2] (Library stock concentration: 1.5 uM) it was -0.24% (inactive); in assay [2] (Library stock concentration: 4.6 uM), -0.158% (inactive); in assay [2] (Library stock concentration: 13.7 uM) it was -0.0345% (inactive); in assay [2] (Library stock concentration: 41 uM), 0.07% (inactive); in assay [2] (Library stock concentration: 123 uM) it was 0.0394% (inactive). The p53-positive nuclei, normalised in assay [2] (Library stock concentration: 370 uM) was 0.143% (inactive); in assay [2] (Library stock concentration: 1.111 mM), 0.138% (inactive); in assay [2] (Library stock concentration: 3.333 mM) it was 0.637% (inactive); in assay [2] (setting [9]) it was 1.1% (inactive); in assay [2] (measured here: p53 positive nuclei at 24 h, Library stock concentration: 500 nM), -0.0629%; in assay [2] (measured here: p53 positive nuclei at 24 h, Library stock concentration: 1.5 uM), -0.173%. The p53-positive nuclei, normalised in assay [2] (measured here: p53 positive nuclei at 24 h, Library stock concentration: 4.6 uM) was -0.116%; in assay [2] (measured here: p53 positive nuclei at 24 h, Library stock concentration: 13.7 uM), -0.111%; in assay [2] (measured here: p53 positive nuclei at 24 h, Library stock concentration: 41 uM) it was -0.122%; in assay [2] (measured here: p53 positive nuclei at 24 h, Library stock concentration: 123 uM), 0.00346%; in assay [2] (measured here: p53 positive nuclei at 24 h, Library stock concentration: 370 uM) it was 0.0563%; in assay [2] (measured here: p53 positive nuclei at 24 h, Library stock concentration: 1.111 mM), 0.34%. For the same compound, the p53-positive nuclei, normalised in assay [2] (measured here: p53 positive nuclei at 24 h, Library stock concentration: 3.333 mM) stood at 1.08%; in assay [2] (setting [10]) it was 2.09%.
With `Cn1cc(CNCC2CCN(c3ncc(C(=O)NO)cn3)CC2)c2ccccc21`, the nuclei count, normalised in assay [1] (setting [11]) came out at 71%; in assay [1] (setting [12]), 49.1%; in assay [1] (setting [13]), 40.5%; in assay [1] (setting [3]), 36.3%; in assay [1] (setting [7]), 37.2%; in assay [1] (setting [14]), 55.2%. Besides, the nuclei count, normalised in assay [1] (setting [15]) came to 24%; in assay [1] (setting [16]) it was 20.2%; in assay [1] (setting [4]) it was 20.7%; in assay [1] (setting [8]), 23.5%. Further, the p53-positive nuclei, normalised is 20.9% (inactive) in assay [2] (setting [17]); 102% (active) in assay [2] (setting [18]); 92.2% (active) in assay [2] (setting [19]); 111% (active) in assay [2] (setting [5]); 108% (active) in assay [2] (setting [9]); 43.9% in assay [2] (setting [20]). Further, the p53-positive nuclei, normalised in assay [2] (setting [21]) was 92.9%; in assay [2] (setting [22]), 103%; in assay [2] (setting [6]), 96.9%; in assay [2] (setting [10]) it was 120%.
Regarding `COc1cc(C(=O)NS(=O)(=O)c2ccccc2C)ccc1Cc1cn(C)c2ccc(NC(=O)OC3CCCC3)cc12`, the nuclei count, normalised in assay [1] (setting [11]) came out at 110%; in assay [1] (setting [12]), 108%; in assay [1] (setting [13]), 113%; in assay [1] (setting [3]), 103%; in assay [1] (setting [7]), 105%; in assay [1] (setting [23]), 89.5%. The nuclei count, normalised is 113% in assay [1] (setting [14]); 108% in assay [1] (setting [15]); 111% in assay [1] (setting [16]); 108% in assay [1] (setting [4]); 105% in assay [1] (setting [8]); 92.4% in assay [1] (setting [24]). The p53-positive nuclei, normalised in assay [2] (setting [17]) is -0.138% (inactive); in assay [2] (setting [18]), 0.119% (inactive); in assay [2] (setting [19]), -0.133% (inactive); in assay [2] (setting [5]) it was -0.0165% (inactive); in assay [2] (setting [9]) it was 0.0919% (inactive); in assay [2] (concentration not given here), -0.151% (inactive). The p53-positive nuclei, normalised in assay [2] (setting [20]) was -0.0129%; in assay [2] (setting [21]), -0.0637%; in assay [2] (setting [22]), 0.0356%; in assay [2] (setting [6]), -0.167%; in assay [2] (setting [10]) it was 0.0472%; in assay [2] (setting [25]), 0.0267%.
Turning to `CN1CCc2c(c3ccccc3n2Cc2ccc(C(=O)NO)cc2)C1`, the nuclei count, normalised in assay [1] (setting [26]) is 117%; in assay [1] (setting [27]), 120%; in assay [1] (setting [28]), 115%; in assay [1] (setting [3]), 110% and 92.2%; in assay [1] (setting [7]), 114%; in assay [1] (setting [29]) it was 119%. The nuclei count, normalised was 116% in assay [1] (setting [30]); 110% in assay [1] (setting [31]); 102% and 95.4% in assay [1] (setting [4]); 107% in assay [1] (setting [8]). The p53-positive nuclei, normalised in assay [2] (setting [32]) was -0.237% (inactive); in assay [2] (setting [33]), 0.0738% (inactive); in assay [2] (setting [34]), 0.201% (inactive); in assay [2] (setting [5]) it was -0.139% (inactive) and -0.349% (inactive); in assay [2] (setting [9]), -0.117% (inactive); in assay [2] (setting [35]) it was -0.158%. Further, the p53-positive nuclei, normalised is -0.207% in assay [2] (setting [36]); -0.0538% in assay [2] (setting [37]); -0.314% and -0.356% in assay [2] (setting [6]); -0.152% in assay [2] (setting [10]).
For the compound `CCCCC/C=C\C/C=C\CCCC/C=C\CCCC(=O)O`, the nuclei count, normalised turned out to be 97.6% in assay [1] (setting [23]) and 96% in assay [1] (setting [24]). The p53-positive nuclei, normalised in assay [2] (concentration not given here) was -0.0366% (inactive); in assay [2] (setting [25]), 0.0071%.
On to `Cc1ccc(B(O)O)cc1`, for which the nuclei count, normalised in assay [1] (setting [26]) came out at 105%; in assay [1] (setting [27]), 101%; in assay [1] (setting [28]) it was 110%; in assay [1] (setting [7]), 110%; in assay [1] (setting [29]), 109%; in assay [1] (setting [30]), 102%. For the same compound, the nuclei count, normalised in assay [1] (setting [31]) and in assay [1] (setting [8]) was 112% in each case. For the same compound, the p53-positive nuclei, normalised in assay [2] (setting [32]) was -0.0277% (inactive); in assay [2] (setting [33]) it was -0.207% (inactive); in assay [2] (setting [34]), -0.181% (inactive); in assay [2] (setting [9]) it was -0.0402% (inactive); in assay [2] (setting [35]) it was -0.0986%; in assay [2] (setting [36]), -0.148%. The p53-positive nuclei, normalised in assay [2] (setting [37]) is -0.218%; in assay [2] (setting [10]), -0.0984%.
